The supplement of paper PMC6555819

What was measured:
Experiment in all cases: PBM binding z-score (relative to random genomic background probes); higher = stronger binding; sequences stand for … in GC…GCGATTGACAGCGTAGAATGAAGG
[1] = test system: RARb homodimer (NR concentration 270 nM)
Summary of the method: (§1)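 Custom Agilent 4×180K protein-binding microarrays carried double-stranded probes. Their 34-nt variable regions held direct-repeat seeds, single-nucleotide variants, half-site ablations and random human genomic background sequences. Arrays were incubated 1 h with ligand-free nuclear receptor dimers in PBS pH 7.4, 2% milk, 0.02% Triton X-100, 1 mM DTT, 0.2 mg/mL BSA and 0.4 mg/ml salmon testes DNA. Antibodies against each partner (one per run) detected binding, and scanned fluorescence was regression-normalized. Binding z-scores use random background probes as reference.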

[2] = test system: RARg:RXRa (NR concentration 270 nM, RXRa partner concentration 90 nM)
Summary of the method: as §1

[3] = test system: RARg homodimer (NR concentration 270 nM)
Summary of the method: as §1

[4] = test system: RXRa DBDmut IVT, anti-RXR (DBD mutation: RXRa K156A/R161A, NR concentration 90 nM)
Summary of the method: as §1

[5] = test system: RXRa homodimer (NR concentration 180 nM)
Summary of the method: as §1

[6] = test system: THRa:RXRa (NR concentration 90 nM, RXRa partner concentration 90 nM)
Summary of the method: as §1

[7] = test system: THRa homodimer (NR concentration 90 nM)
Summary of the method: as §1

[8] = test system: VDR homodimer (NR concentration 270 nM)
Summary of the method: as §1

[9] = test system: VDR:RXRa (NR concentration 270 nM, RXRa partner concentration 90 nM)
Summary of the method: as §1

Sequence	PBM binding z-score [1]	PBM binding z-score [2]	PBM binding z-score [3]	PBM binding z-score [4]	PBM binding z-score [5]	PBM binding z-score [6]	PBM binding z-score [7]	PBM binding z-score [8]	PBM binding z-score [9]
TCTGCTAGGTCAACGATAGTCAGCTAATCTGCTA	2.84	3.9	4.6	0.919	2.63	2.67	0.277	-0.234	
TCATATAGGTAAAGGTGAAAATCGAACGATATGA	0.939	1.56	1.28	0.781	1.98	0.991	-0.415	-0.256	
TGTTGTAGATCAATAGAGGTTAAGAAAGTGCGCT	1.3	1.06	0.973	-0.255	1.25	2.39	-0.0243	0.759	
CCTAGTTGGTCAAGGCCACACACGCTATAGGTAC	1.52	0.785	1.19	0.685	0.442	1.07	1.18	0.836	
TCAGACAGGTGAAGGTAACTCACGTACGCAGTCG	0.616	0.706	0.586	1.3	0.939	0.624	0.0497	-0.22	
CCTACTGGGGCATAAGGTTACCATAAGCCAGCCC	1.86	1.78	1.29	-0.346	1.17	2.05	0.894	-0.339	
TTACCAAGGTGAAGGTCGATGATCCCTCTGTAGA	1.64	1.22	1.39	-0.217	1.4	2.05	0.572	0.0587	
GCGACTGGGGCAAAGCAGGTTAACATAAGGTTGG	1.27	0.386	0.747	-0.0641	0.513	3.19	0.0848	-0.0745	
TCAGATAGGTAAATGCTAGGTGAAAGTCCGATCT	0.292	0.258	0.0345	1.06	0.464	1.22	-0.0517	-0.287	
GGAACGAGGGCAAGTTGAGAGCAGAGTTTGATGG	1.58	1.77	2.21	2.26	0.94	1.45	0.0177	1.66	
CGAACGAGGGCATGAGTTGATAGTAAATGCCGAT	0.956	1.48	1.7	2.41	1.09	1.33	-0.0333	1.98	
CGAACTAGGTAAGAACAGGACAGTGAAGGATGAT	-0.183	0.0419	0.345	-0.391	-0.0524	0.664	-0.177	-0.504	
GCTGCTAGGTCAGCTGATGGTCAGCTAAAGCTCG	2.88	3.97	4.38	0.423	0.813	1.83	-0.0581	-1.09	
TCGAGTAGGTTACCAAGGGGGCATTCAGCTTTCT	1.98	4.64	1.87	1.26	1.98	2.16	0.891	2.16	
CCTAGTTGGTCAAGGTCACTCACGCTATAGGTAC	4.26	4.06	4.75	2.1	3.76	3.83	3.83	3.53	
CCGACTGCGGCAGAAAGGTTACCATACCATCCGG	1.92	0.857	0.647	-0.0879	1.57	1.02	0.00107	-0.0446	
TCTTGTAGATCAGCAGGTTAAGAAAGCTGGCCAA	-0.155	-0.199	-0.355	0.476	0.261	-0.0256	-0.621	-0.371	
ATCTCAAGGTAAAGTTCAGTGAAAGATCGATAGA	2.72	2.43	2.96	1.69	1.76	1.78	0.667	2.24	
AGAATGAGGTTACCAAAGATGAGGGAAACGCTTG	0.76	1.85	1.54	1.22	2.43	2.55	0.977	0.767	
CTACCAAGGTAAACAAGGTCGTTGATTACTATTC	1.18	0.545	0.535	1.34	1.06	3.2	1.5	2.04	
ACTAGCAGGCTAAGGGTCACTCAAGATTAGTCCG	3.89	3.88	3.65	0.904	4.18	2.6	-0.003	1.01	
GCGACTGGGGCAAAGCAGGTTACCCTAAGGTTGG	0.988	0.329	0.427	-0.421	0.394	2.85	0.12	-0.641	
ATGCCAAGGTGATCGTGAGGTCGTTGATACTAAC	1.42	2.12	0.718	0.41	1.52	3.54	2.25	2.53	
GCGACTGGGGCAAAGCAGGTCACCATAAGGTTGG	3.27	2.56	2.37	-0.174	2.09		1.37	0.256	
GATACAGGGGCAGCTAGAGGCCAGAGTATGGAAA	1.18	2.18	1.15	-0.0216	0.387		-0.373	-0.000725	-0.219
CGTCCAAGGTCAGCGAGGTCAGTGAATGCCGAGT	5.62	6.74	7.69	3.3	6.29		4.19	6.64	
GGAACGTGGGCATTCGAGTTGATAGCATGGCGAT	-0.657	-0.318	-0.321	-0.166	-0.389		-1.07	0.0395	
TAGCCTAGGCCATTCAGGGGCCAGTATAGAAAGC	0.802	0.999	0.71	-0.81	-0.0459		-0.688	-0.441	
